Experimental data taken from PubChem BioAssay (EPA / NIEHS).
Results filed as inconclusive are left out. Active and inactive are the calls of the source. Rule for the calls: active = hit-call score of the fitted dose curve at least 0.9, where 1 is the maximum; inconclusive = response in the unintended direction; inactive = score below 0.9.

How the values were obtained:
[1] = TOX21_p53_BLA_p2_viability: Viability Assessment in the Tox21 HCT-116 p53 Agonism Beta-lactamase Assay, Phase 2 (AID 2283591);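 note: compound exposure lasted 16 h at 37 °C; actives lower the ATP signal meaning cytotoxicity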
Method in brief: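 HCT116 p53-bla cells, 4000/well, dosed after 5 h plating (217-fold dilution of DMSO stocks) and incubated 16 h at 37C. Viability taken as cellular ATP by CellTiter-Glo luminescence after 30 min RT; signal loss marks cytotoxicity.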

[2] = target: Cellular tumor antigen p53 (Homo sapiens) (UniProt P04637); assay: TOX21_p53_BLA_p2_ratio: Tox21 HCT-116 p53 Agonism Beta-lactamase Assay, Ratio, Phase 2 (AID 2283592)
Chain of Cellular tumor antigen p53 (Homo sapiens) (P04637 whole entry, looked up): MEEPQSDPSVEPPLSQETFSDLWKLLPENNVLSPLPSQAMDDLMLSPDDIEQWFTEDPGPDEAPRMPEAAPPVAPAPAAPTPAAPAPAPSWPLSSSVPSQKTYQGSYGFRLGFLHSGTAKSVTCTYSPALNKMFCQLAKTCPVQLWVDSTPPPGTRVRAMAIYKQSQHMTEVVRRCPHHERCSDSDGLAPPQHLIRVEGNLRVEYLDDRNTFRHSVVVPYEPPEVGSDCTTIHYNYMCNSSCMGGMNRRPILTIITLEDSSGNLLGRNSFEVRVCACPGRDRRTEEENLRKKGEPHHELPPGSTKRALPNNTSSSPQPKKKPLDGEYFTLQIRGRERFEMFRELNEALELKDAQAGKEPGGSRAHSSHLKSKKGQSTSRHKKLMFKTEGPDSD
Method in brief: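 Ratio endpoint: beta-lactamase cleavage of CCF4-AM, blue (460 nm) over green (530 nm). HCT116 reporter line; 16 h treatment, 37C; substrate 2 h RT.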

[3] = TOX21_p53_BLA_p3_viability: Viability Assessment in the Tox21 HCT-116 p53 Agonism Beta-lactamase Assay, Phase 3 (AID 2283593);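 note: cells exposed to compound for 16 h before reading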
Method in brief: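 HCT116 cells, 4000/well, dosed 5 h after plating by pin transfer (217-fold dilution from DMSO stock) and incubated 16 h at 37C, 5% CO2. Viability read as ATP luminescence with CellTiter-Glo after 30 min at room temperature.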

[4] = target: Cellular tumor antigen p53 (Homo sapiens) (UniProt P04637); assay: TOX21_p53_BLA_p3_ratio: Tox21 HCT-116 p53 Agonism Beta-lactamase Assay, Ratio, Phase 3 (AID 2283596)
Method in brief: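 Cells were seeded at 4000/well, rested 5 h at 37C, then dosed with DMSO compound solutions (217-fold dilution) for 16 h. CCF4-AM substrate was loaded for 2 h at room temperature, and the 460/530 nm emission ratio was fitted for gain of signal versus DMSO.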

[5] = TOX21_p53_BLA_p4_viability: Viability Assessment in the Tox21 HCT-116 p53 Agonism Beta-lactamase Assay, Phase 4 (AID 2283597);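 note: hits lower the luminescence signal meaning cytotoxicity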
Method in brief: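 Cytotoxicity was inferred from loss of CellTiter-Glo luminescence. HCT116 cells had been dosed with compounds after 5 h plating, incubated 16 h at 37C and 5% CO2, and exposed to the CCF4-AM substrate for 2 h.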

[6] = target: Cellular tumor antigen p53 (Homo sapiens) (UniProt P04637); assay: TOX21_p53_BLA_p5_ratio: Tox21 HCT-116 p53 Agonism Beta-lactamase Assay, Ratio, Phase 5 (AID 2283599)
Method in brief: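 HCT-116 p53-bla cells (4000/well) plated 5 h, dosed with compound (217-fold DMSO dilution) for 16 h at 37 C; CCF4-AM substrate 2 h at room temperature. Activity is the 460/530 nm emission ratio (405 nm excitation), fitted in gain-of-signal direction versus DMSO.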

[7] = TOX21_p53_BLA_p5_viability: Viability Assessment in the Tox21 HCT-116 p53 Agonism Beta-lactamase Assay, Phase 5 (AID 2283600)
Method in brief: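 Luciferase-coupled ATP quantitation of cells treated for 16 h (37C, 5% CO2) with test chemicals delivered in DMSO via a 217-fold dilution; 4000 cells/well; reagent incubated 30 min at room temperature before luminescence reading.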

[8] = target: Cellular tumor antigen p53 (Homo sapiens) (UniProt P04637); assay: TOX21_p53_BLA_p4_ratio: Tox21 HCT-116 p53 Agonism Beta-lactamase Assay, Ratio, Phase 4 (AID 2283601)
Method in brief: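 HCT-116 p53 beta-lactamase reporter cells (4000/well) preincubated 5 h, then compound (217-fold dilution of DMSO stock) for 16 h at 37C. CCF4-AM substrate added 2 h at room temperature; 460/530 nm emission ratio fitted upward versus DMSO.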

[9] = Tanguay_ZF_120hpf_MORT_legacy: (Legacy) Oregon State University Tanguay Lab 120 Hour Post-fertilization zebrafish Assay for Mortality (AID 2283633);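 for AC50: fitted as increase in binary mortality versus DMSO negative control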
Method in brief: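 Dechorionated Tropical 5D wild-type zebrafish embryos, one per well from 6 hpf, were statically exposed at 28C in the dark until 120 hpf (0.64% DMSO final). Mortality was scored as present/absent by brightfield microscopy, fitted positively versus DMSO.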

[10] = Tanguay_ZF_120hpf_EYE_legacy: (Legacy) Oregon State University Tanguay Lab 120 Hour Post-fertilization zebrafish Assay for Eye Malformation (AID 2283636);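 note: binary presence or absence of eye malformation scored by brightfield in 120 hpf larvae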
Method in brief: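 5D wild-type embryos, pronase-dechorionated at 4 hpf; static exposure 6–120 hpf, 28C, dark; DMSO 0.64% final; 5uM trimethyltin chloride positive control. Binary eye-defect scoring at 120 hpf; dead embryos not scored.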

[11] = Tanguay_ZF_120hpf_SNOU_legacy: (Legacy) Oregon State University Tanguay Lab 120 Hour Post-fertilization zebrafish Assay for Snout Malformation (AID 2283637)
Method in brief: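 Binary brightfield scoring of snout malformation at 120 hpf. Dechorionated 5D wild-type embryos, one per well, static exposure from 6 hpf at 28C, sealed and dark; final DMSO 0.64% (vol/vol), DMSO as baseline; 5uM trimethyltin chloride positive control.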

[12] = Tanguay_ZF_120hpf_OTIC_legacy: (Legacy) Oregon State University Tanguay Lab 120 Hour Post-fertilization zebrafish Assay for Otic Vesicle Malformation (AID 2283639)
Method in brief: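 Brightfield scoring at 120 hpf, binary present/absent; DMSO negative control, 5uM trimethyltin chloride positive control. Static exposure at 28C, final DMSO 0.64% (vol/vol). Dead embryos not scored for malformation.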

[13] = Tanguay_ZF_120hpf_SOMI_legacy: (Legacy) Oregon State University Tanguay Lab 120 Hour Post-fertilization zebrafish Assay for Somite Malformation (AID 2283647)
Method in brief: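 Tropical 5D wild-type zebrafish embryos, dechorionated with pronase at 4 hpf, were placed singly at 6 hpf and statically exposed until 120 hpf at 28C in 0.64% DMSO. Somite malformation was scored present/absent by brightfield microscopy versus DMSO.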

[14] = Tanguay_ZF_120hpf_PFIN_legacy: (Legacy) Oregon State University Tanguay Lab 120 Hour Post-fertilization zebrafish Assay for Pectoral Fin Malformation (AID 2283648);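 note: each larva judged yes or no for fin defect by brightfield with dead larvae skipped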
Method in brief: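 Binary pectoral fin malformation call at 120 hpf by brightfield microscopy; 5D wild-type zebrafish, chorion removed at 4 hpf, one embryo per well from 6 hpf, static exposure at 28C; DMSO (0.64% final) as baseline.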

[15] = Tanguay_ZF_120hpf_YSE_legacy: (Legacy) Oregon State University Tanguay Lab 120 Hour Post-fertilization zebrafish Assay for Yolk Sac Edema (AID 2283634);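 for AC50: actives raise the incidence of yolk sac edema above the DMSO baseline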
Method in brief: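 Tropical 5D wild-type embryos, dechorionated with pronase at 4 hpf, were exposed singly from 6 hpf to 120 hpf under static, sealed, dark conditions at 28C with 0.64% DMSO final. Yolk sac edema was scored present/absent by brightfield microscopy.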

[16] = Tanguay_ZF_120hpf_AXIS_legacy: (Legacy) Oregon State University Tanguay Lab 120 Hour Post-fertilization zebrafish Assay for Body Axis Malformation (AID 2283635);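 for AC50: potency for an increased fraction of larvae scored with body axis malformation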
Method in brief: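 Tropical 5D wild-type zebrafish embryos, dechorionated with pronase at 4 hpf, were placed singly in wells at 6 hpf and exposed statically to test chemical (0.64% DMSO final) at 28C until 120 hpf, then scored by brightfield for body axis defects.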

[17] = Tanguay_ZF_120hpf_JAW_legacy: (Legacy) Oregon State University Tanguay Lab 120 Hour Post-fertilization zebrafish Assay for Jaw Malformation (AID 2283638);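 for AC50: active means more embryos with jaw malformation than DMSO controls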
Method in brief: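 Tropical 5D wild-type embryos, dechorionated with pronase at 4 hpf, were placed singly per well at 6 hpf and statically exposed at 28C until 120 hpf (0.64% DMSO final). Jaw malformation scored as present/absent by brightfield microscopy at 120 hpf, analyzed relative to DMSO.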

[18] = Tanguay_ZF_120hpf_PE_legacy: (Legacy) Oregon State University Tanguay Lab 120 Hour Post-fertilization zebrafish Assay for Pericardial Edema (AID 2283640);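 for AC50: potency for increased incidence of pericardial edema versus DMSO baseline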
Method in brief: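 Tropical 5D wild-type zebrafish embryos were exposed statically to 120 hpf at 28C, sealed and foil-covered, in 0.64% DMSO final. Pericardial edema was scored present/absent by brightfield microscopy; dead embryos were not scored.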

[19] = Tanguay_ZF_120hpf_BRAI_legacy: (Legacy) Oregon State University Tanguay Lab 120 Hour Post-fertilization zebrafish Assay for Brain Malformation (AID 2283641)
Method in brief: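 Tropical 5D wild-type zebrafish embryos were exposed statically in sealed, foil-covered plates at 28C until 120 hpf, with 0.64% (vol/vol) final DMSO. Brain malformation was scored present/absent by brightfield microscopy, relative to DMSO baseline.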

[20] = Tanguay_ZF_120hpf_CFIN_legacy: (Legacy) Oregon State University Tanguay Lab 120 Hour Post-fertilization zebrafish Assay for Caudal Fin Malformation (AID 2283649)
Method in brief: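 Tropical 5D wild-type embryos, dechorionated with pronase at 4 hpf, were placed singly in wells at 6 hpf and statically exposed to compound at 28C until 120 hpf (0.64% DMSO). Caudal fin malformation was scored present/absent by brightfield microscopy.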

Measured: AC50

O=C1CN(N=Cc2ccc([N+](=O)[O-])o2)C(=O)N1
not listed: [15] | [16] | [17] | [18] | [19] | [20]
inactive: all other assays above

O=C(N[C@H](CO)[C@H](O)c1ccc([N+](=O)[O-])cc1)C(Cl)Cl
inactive: [1] | [2] | [3] | [4] | [5] | [6] | [7] | [8]

c1ccc2cc3ccccc3cc2c1
not listed: [19] | [20]
inactive: all other assays above

CCCCCCCCCCCCCCCCOS(=O)(=O)O
active: [5] 36.5 µM
inactive: all other assays above

CCCCCCCCN(C)C
not listed: [2] | [3] | [8] | [10] | [15] | [18] | [19] | [20]
inactive: all other assays above

O=C(O)c1cccc(C[C@@H]2COc3ccc(OCc4nc5cc(F)ccc5s4)cc3[C@@H]2O)c1
active: [9] 26 µM | [15] 5.39 µM | [16] 5.78 µM | [11] 3.99 µM | [17] 9.13 µM | [18] 0.953 µM
not listed: [3] | [7] | [20]
inactive: all other assays above

Cc1ccc(S(=O)(=O)NC(=O)NN2CCCCCC2)cc1
inactive: [9] | [16] | [10] | [17] | [12] | [18] | [13] | [14]

NC(N)=O
inactive: [9] | [15] | [16] | [11] | [12] | [13] | [14] | [20]

COc1cc(C(C)C)c2c(c1)S(=O)(=O)N(COc1cc(=O)n3cccc(OCCN4CCCCC4)c3n1)C2=O
active: [16] 32.4 µM | [11] 24.6 µM | [12] 15.3 µM | [18] 20 µM
inactive: [9] | [15] | [10] | [17] | [19] | [13] | [14] | [20]

CCN(CC)C(=S)SSC(=S)N(CC)CC
active: [15] 0.425 µM | [16] 0.36 µM | [10] 1.4 µM | [11] 1.4 µM | [17] 1.24 µM | [18] 1.22 µM | [13] 0.619 µM
inactive: [9] | [12] | [19] | [14] | [20]

O=C(O)[C@H](O)[C@@H](O)C(=O)O
inactive: [9] | [15] | [16] | [11] | [17] | [12] | [18] | [13] | [14] | [20]

CCCCCCCC1CCC(=O)O1 (stereo not given)
inactive: [9] | [16] | [10] | [18] | [13]
active: [15] 25.9 µM | [11] 31.9 µM | [17] 40.3 µM | [14] 51.5 µM

C[C@@H](Oc1ccc(CNC(=O)c2cccnc2Oc2ccc3c(c2)OCO3)c(F)c1)C(=O)O
inactive: [9] | [15] | [16] | [10] | [11] | [17] | [12] | [18] | [13] | [14] | [20]

Nc1ccn([C@@H]2O[C@H](CO)[C@@H](O)[C@@H]2O)c(=O)n1
inactive: [9] | [15] | [16] | [10] | [11] | [17] | [12] | [18] | [13] | [14]

Cc1ncc([C@@H](CCCCCCc2ccc3c(n2)NCCC3)CC(=O)O)cn1
inactive: [9] | [15] | [16] | [10] | [11] | [17] | [12] | [18] | [19] | [13] | [20]

c1ccc2c(c1)-c1cccc3c1c-2cc1ccccc13
inactive: [9] | [15] | [10] | [11] | [12] | [13] | [14] | [20]

Cc1nc(-c2ccccn2)ncc1C(=O)Nn1cc(C)c2cc(F)ccc21
inactive: [9] | [15] | [16] | [10] | [11] | [17] | [12] | [18] | [13] | [14] | [20]

OCc1ccccc1
inactive: [9] | [15] | [16] | [10] | [11] | [17] | [12] | [18] | [13] | [14]

O=C(NO)C1(NS(=O)(=O)c2ccc(Oc3ccc(F)cc3)cc2)CCOCC1
inactive: [9] | [15] | [16] | [10] | [11] | [17] | [12] | [18] | [13] | [14] | [20]

CC(C)CC(C)O (stereo not given)
inactive: [9] | [15] | [16] | [10] | [11] | [17] | [12] | [18] | [13] | [14]
